High-throughput results (PubChem)
Sampled rows, rich in hits. Any-hit rate of the full collection: about 8.9%.
HPGD inh – blocks human HPGD enzyme activity; 4.3% of 150,000 active; purified HPGD, NADH fluorescence kinetic, PGE2 substrate; Potency, µM, without a hit: at the top dose activity change, negative = inhibition, usual class: inhibitors; active = well fitted inhibition curve with a large enough effect, not every such curve was filed as active; inconclusive = small, poorly fitted or top-dose-only effect, or another doubt; inactive = no such curve, though single readings can be large or run the other way; note: potency is the fitted concentration of half-maximal effect
Target sequence (P15428 whole entry, looked up): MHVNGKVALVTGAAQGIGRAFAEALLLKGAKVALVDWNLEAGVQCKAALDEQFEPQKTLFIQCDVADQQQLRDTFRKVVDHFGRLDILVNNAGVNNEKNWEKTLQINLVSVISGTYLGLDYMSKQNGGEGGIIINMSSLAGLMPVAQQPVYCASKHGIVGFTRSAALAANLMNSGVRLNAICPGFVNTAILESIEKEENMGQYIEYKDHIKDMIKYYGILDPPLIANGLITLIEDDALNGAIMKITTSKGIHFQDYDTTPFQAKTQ
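20 nM HPGD preincubated 15 min at room temperature with compound in 50 mM Tris-HCl pH 8, 0.01% Tween 20. Started with 1 mM NAD+ and 30 uM prostaglandin E2; NADH fluorescence (360/450 nm) read 5 times over 30-s intervals, last minus first.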
ALDH1A1 block – blocks purified human ALDH1A1 activity; P00352; Potency, µM (doses to about 75.3 µM), without a hit: at the highest dose activity, negative = inhibition, actives largely listed as inhibitors; Purified ALDH1A1, NADH fluorescence, propionaldehyde substrate; AID 1030; 7.3% of 220,000 active; active = well fitted inhibition curve with a large enough effect, not every such curve was filed as active; inconclusive = small, poorly fitted or top-dose-only effect, or another doubt; inactive = no such curve, though single readings can be large or run the other way;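 note: potency is the fitted concentration of half-maximal effect; plate controls were no enzyme wells and a reference inhibitor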
NPSR antag – antagonists of human neuropeptide S receptor cAMP signaling | CHO-NPSR cells, cAMP TR-FRET, antagonist mode | Potency, µM (top dose mostly 38.3 µM), inactives show at the top dose activity change, negative = inhibition, most hits filed as inhibitors | AID 1461 | 1% of 220,000 active; note: potency is the fitted concentration of half-maximal effect; nearly all actives have a fitted effect of over 50% in size
IMPase Li cell – membrane-permeable IMPase blocker, potentiated with lithium; CHO-M1 cells, IP1 TR-FRET (IP-One), carbachol + lithium; Potency, µM (highest dose often 59.4 µM), for the others: at the highest dose activity, negative = IMPase inhibition, hits mostly inhibitors; 0.35% of 210,000 active; AID 1457;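 note: IP1 builds up when IMPase is blocked and the TR-FRET signal falls; potency is the fitted concentration of half-maximal effect; plate controls were basal vehicle for no effect and high inhibitor control for full effect; nearly all actives have a fitted effect of over 50% in size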
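Test compounds were applied to CHO-M1 cells previously cultured for 16–30 h at 2000 per well. A small lithium amount accompanied them; after 30 min at 37C, IP1 was quantified by TR-FRET.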
12-hLO inh – inhibitors of human 12-lipoxygenase (ALOX12) | 0.12% of 150,000 active | AID 1452 | purified 12-hLO, xylenol orange hydroperoxide absorbance | Potency, µM (titrated, usually from 57.1 µM), for inactives: top-dose activity change, negative = inhibition, hits mostly inhibitors; note: potency is the fitted concentration of half-maximal effect; nearly all actives have a fitted effect of over 55% in size
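Hydroperoxide formation by human 12-lipoxygenase from 40 uM arachidonic acid was followed colorimetrically via ferric-xylenol orange complex, using the 573/405 nm absorbance ratio. Enzyme concentration was 150 nM, with 30 min reaction at room temperature.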
IMPase cell inh – IMPase inhibition in cells; inhibition (IP1 accumulation), % at 46.1 µM; P97697; CHO-M1 cells, IP1 accumulation, HTRF TR-FRET ratio; 120,000 tested, under 10 active; AID 901; active = well fitted curve in the direction sought with a large enough effect in the signal ratio, not every such curve was filed as active; inconclusive = small, poorly fitted or top-dose-only effect, or a change in a side signal; inactive = no such curve, though single readings can be large or run the other way; the % refers to the signal ratio;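 note: cells stimulated with carbachol in lithium chloride buffer; plate controls were DMSO basal wells for no effect and reference inhibitor wells for full effect; higher means more IMPase inhibition seen as more IP1 and lower FRET ratio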
Target sequence (P97697 whole entry, looked up): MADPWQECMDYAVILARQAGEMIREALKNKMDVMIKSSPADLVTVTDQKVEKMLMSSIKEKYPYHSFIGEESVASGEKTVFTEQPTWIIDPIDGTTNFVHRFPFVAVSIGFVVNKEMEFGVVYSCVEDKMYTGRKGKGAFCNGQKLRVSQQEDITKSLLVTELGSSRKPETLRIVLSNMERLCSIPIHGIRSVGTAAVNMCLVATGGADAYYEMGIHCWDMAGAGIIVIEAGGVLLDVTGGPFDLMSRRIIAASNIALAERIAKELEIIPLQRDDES
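The IP-One HTRF competitive assay in carbachol-stimulated CHO-M1 cells quantifies cellular IP1. Compounds spanned up to 46 uM final, and activity is expressed as AC50 from concentration-response fits of the ratio and donor data.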
* marks the source's active call; other numbers are inactive results; ? = inconclusive; / = not tested or not shown; [ ] = dose if it differs, or a comment. Unless noted, calls come from the whole dose curve; as a rule, active = well fitted curve in the direction sought with a large enough effect; inconclusive = small, poorly fitted or top-dose-only effect, or another doubt; inactive = no such curve, though single readings can be large; an effect the other way counts as inactive or inconclusive. Unless noted, % is set by controls: 0 for no effect and ±100 for the full control effect.

SMILES	HPGD inh	ALDH1A1 block	NPSR antag	IMPase Li cell	12-hLO inh	IMPase cell inh
O=C(O)CCc1nn2c3ccccc3n(CCO)c2nc1=O	/	?	14%	-5%	/	/
CC1CCCC(C)N1C(=O)CSc1nnc(NC(=O)Cc2cccs2)s1 (stereo not drawn)	/	?	-2%[46.1 µM]	/	-2%	6
CCN(Cc1ccncc1)C(=O)CCc1nnc(CCC2CCCCC2)o1	/	?	4%	1%	/	/
Cn1c(=O)c2c(nc(N3CCOCC3)n2Cc2ccccc2)n(C)c1=O	/	/	/	/	/	1
Oc1ccc[n+](CCCCC[n+]2cccc(O)c2)c1	/	/	5%	/	/	/
O=C(CSc1ccc2nnc(-c3ccc(F)cc3)n2n1)NCC1CCCO1 (stereo not drawn)	?	?	3%[46.1 µM]	25µM*	-9%	9
O=C(Nc1ccc(-c2nnc3n2CCCCC3)cc1)c1cnccn1	10µM*	3%	-23%[46.1 µM]	-15%[38.3 µM]	-4%	?
O=C(NC1CCCC1)c1nc2c(nnn2Cc2cccc(Cl)c2)c(=O)[nH]1	2.5µM*	-4%	9%[7.67 µM]	-9%[38.3 µM]	-11%	0
O=C(Nc1cccc(C(F)(F)F)c1)c1ccc2nc(-c3ccco3)c(-c3ccco3)nc2c1	?	0.4µM*	3%[46.1 µM]	29%[38.3 µM]	-16%	11
C[C@H](CCC(=O)O)[C@H]1CC[C@]2(C)[C@@H]3C(=O)C[C@H]4C(C)(C)[C@@H](O)CC[C@]4(C)[C@H]3C(=O)C[C@@]12C	-6%	1%[13.5 µM]	/	5%	1%[11.4 µM]	/
CCOC(=O)c1c(NC(=O)CCC(=O)N2CCOCC2)sc2c1CC(C)(C)OC2	-8%	?	?	-9%[38.3 µM]	-1%	5
CCc1[nH]nc2c1C1(C(=O)N(Cc3ccccc3)c3ccccc31)C(C#N)=C(N)O2 (stereo not drawn)	-15%	7.9µM*	-9%[46.1 µM]	21%[38.3 µM]	1%	5
Cc1ccc(C(CCN(Cc2ccccc2)C(=O)c2ccco2)c2ccco2)cc1 (stereo not drawn)	?	20µM*	-55%	10%	-13%	/
N=c1c2c(n(Cc3ccccc3)c3c1CCC3)CCC2	-18%	6%	-9%[46.1 µM]	14%[38.3 µM]	-3%	2
COC(=O)CSc1nc(C)cc(C(F)(F)F)c1C#N	-1%	1%	-13%[46.1 µM]	-7%[38.3 µM]	4%	6
CN1CCN(C(=O)c2ccc(COc3ccc(C(C)(C)C)cc3)o2)CC1	-9%	2%	0%[46.1 µM]	12%[38.3 µM]	-2%	18
N#C/C(=C\c1ccc([N+](=O)[O-])cc1)C(=O)Nc1ccccc1O	-13%	18µM*	-54%	22%	-23%	/
CCN(CC)S(=O)(=O)c1ccc(C(=O)OCC(=O)N2CCN(C(=O)c3ccco3)CC2)cc1	-7%	-15%	8%[46.1 µM]	9%[38.3 µM]	3%	5
CN(C)c1ccc(C2NCC(CCl)O2)cc1 (stereo not drawn)	-5%	1.4µM*	0%[46.1 µM]	21%[38.3 µM]	-1%	8
CCN(CC)S(=O)(=O)c1ccc(N2CCCC2)c(NS(=O)(=O)c2ccc(OC)cc2)c1	-6%	2.5µM*	-23%	8%	3%	/
O=C(/C=C/c1cccc(Br)c1)Nc1nn[nH]n1	/	/	-7%[7.67 µM]	/	/	/
CCOC(=O)c1cc(-c2ccccc2)sc1NC(=O)c1ccc(OC)c(OC)c1	?	?	-17%	-3%	-3%	-7
CCC/C=C(\CCC)C(NC(=O)c1ccc(C(F)(F)F)cc1)c1ccccc1 (stereo not drawn)	-16%	-2%	/	20%	3%	/
O=c1[nH]c(CN2CCCCC2)nc2c1C1(CCCCC1)Cc1ccccc1-2	-10%	6%	-6%[46.1 µM]	21%[38.3 µM]	5%	-6
Cc1nc2sc3c(c2c(=O)o1)CCCC3	-6%	1%	8%[46.1 µM]	14%[38.3 µM]	-9%	?
SMILES	HPGD inh	ALDH1A1 block	NPSR antag	IMPase Li cell	12-hLO inh	IMPase cell inh
Cc1ccc(O)c(Sc2cc(C)ccc2O)c1	16µM*	-3%	-2%[46.1 µM]	30%[38.3 µM]	?	20
CCCCOc1ccc(C(=O)O)cc1	-17%	5%	-6%[46.1 µM]	2%[38.3 µM]	9%	-12
CCn1c(SCC(=O)NCc2ccco2)nnc1C(C)C	-22%	4µM*	-19%[46.1 µM]	-4%[38.3 µM]	-3%	10
NC(=O)CSc1cn(Cc2ccccc2)c2ccccc12	/	7.9µM*	-2%	-2%	/	/
Cc1ccc(-c2nn(C)c(=O)c3ccccc23)cc1CNC(=O)CN1CCOCC1	20µM*	?	-15%[46.1 µM]	29%[38.3 µM]	1%	-2
Cc1cc(C)cc(NC(=O)CN2CCc3ccccc3C2)c1	3%	-3%	-5%[46.1 µM]	-1%[38.3 µM]	7%	-3
COC(=O)c1c(NC(=O)CN2CCOCC2)sc2c1CCC(C)C2 (stereo not drawn)	-18%	?	-28%[46.1 µM]	18%[38.3 µM]	-29%	10
CCOc1cccc(=O)c2c(C)n(Cc3ccco3)c(C)c12	?	2.2µM*	-33%[46.1 µM]	1%[38.3 µM]	-25%	6
COc1ccccc1CN(CC(=O)NCc1ccco1)C(=O)CNS(=O)(=O)c1ccccc1	-2%	?	-10%[46.1 µM]	-3%[38.3 µM]	-5%	10
CN(C(=O)c1ccc2c(c1)C(=O)N(CCC1=CCCCC1)C2=O)C1CCCCC1	14µM*	0.79µM*	?	18%[38.3 µM]	-14%	8
Cc1cc(C)c2nc3s/c(=C/c4ccc5c(c4)n(C)c(=O)n5C)c(=O)n3c2c1	16µM*	18µM*	-5%[46.1 µM]	-4%[38.3 µM]	7%	-3
COC(=O)c1cnc(Oc2ccc(NC(=O)NC(=O)c3c(OC)cccc3OC)cc2)cc1C(F)(F)F	/	9%	60%	/	/	/
CSc1ccc(C(=O)C2CCCN(C(=O)CCCn3cncn3)C2)cc1 (stereo not drawn)	/	16µM*	-16%	4%	/	/
C=C1Cc2c(Cl)cc3[nH]c4c5c3c2[C@@]2(O)[C@@H]1C[C@@H]2C(C)(C)O[C@H]5[C@@H]1CC[C@@]2(O)[C@@]35O[C@@H]3[C@@H](O)[C@@H](C(=O)O)O[C@H]5CC[C@]2(C)[C@@]41C	/	-6%	/	8%	/	/
CCN(CC)S(=O)(=O)c1ccc(N2CCOCC2)c(NC(=O)Cc2ccc(Cl)cc2)c1	/	25µM*	1%[46.1 µM]	/	-2%	3
O=C(NCc1ccccc1)c1ccc(Br)cc1Br	3.5µM*	5%	-40%	0%	-1%	/
O=C(CN1CCC(Cc2ccccc2)CC1)Nc1ccc2c(c1)OCCO2	-8%	28µM*	-17%[46.1 µM]	14%[38.3 µM]	1%	1
CCCCn1c(CCn2nc(C)c(Br)c2C)n[nH]c1=S	22µM*	-10%	-8%[46.1 µM]	0%[38.3 µM]	-1%	7
CC1=C(C(=O)Nc2ccc(C)cc2)C(c2ccccc2Cl)n2nnnc2N1 (stereo not drawn)	/	/	/	/	/	-11
COc1ccc(S(=O)(=O)NC(C)CCc2ccccc2)cc1 (stereo not drawn)	/	0.63µM*	10%	8%	/	/
CCOC(=O)c1c(NC(=O)CC)sc(C(=O)N2CCCCC2)c1C	28µM*	?	-21%[46.1 µM]	19%[38.3 µM]	0%	7
Cc1ccc(C(=O)N2CCN(C)CC2)cc1S(=O)(=O)N1CCCCC1	-21%	?	0%[46.1 µM]	0%[38.3 µM]	2%	9
COc1ccc2cnnc(SCC(=O)Nc3ccc(C(=O)O)cc3)c2c1OC	?	?	8%	-17%	0%	-11
S=C(Nc1ccc2cn[nH]c2c1)Nc1ccc2cn[nH]c2c1	-3%	?	/	-8%	3%[11.4 µM]	/
